Results from PubChem BioAssay AID1159580 (chemical genetic matrix, 2015).
Several values for one entry are separate records, joined by “and”; a condition that tells them apart may be missing. Equal values may be shown once. The campaign covered roughly 5,500 compounds. About 2,000 (36%) were called active. About 18% were inconclusive and are not listed. No stated cut-off is given here; in the data, active means normalized growth mostly below about 0.91 (no sharp cut-off); inconclusive means no clear call, values can overlap the other calls; inactive means mostly above about 0.92. Some of the results follow.

Experiment: chemical genetic growth profiling, strain panel (AID 1159580);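 further: tested at 20 µM; growth read once vehicle control cultures reached saturation at 30 °C; 1 = growth at the plate median or of vehicle wells; lower values mean less growth of the strain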
Details: S. cerevisiae deletion strains, growth OD

Measured: normalized growth

CCOP(=S)(OCC)Oc1ccc2c(C)c(Cl)c(=O)oc2c1
active: locus YCL011C, strain gbp2, active compounds read low 0.906 | locus YGL253W, strain hxk2, active compounds read low 0.903
inactive: locus YAL013W, strain DEP1, active compounds read low 0.987 | locus YAL021C, strain ccr4, active compounds read low 0.997 | locus YAL026C, strain drs2, active compounds read low 0.96 | locus YAL030W, strain snc1, active compounds read low 0.976 | locus YBL061C, strain skt5, active compounds read low 0.96 | locus YBR009C, strain hhf1, active compounds read low 0.982 | locus YBR021W, strain FUR4, active compounds read low 0.97 | locus YBR023C, strain chs3, active compounds read low 0.944 | locus YBR171W, strain sec66, active compounds read low 0.939 | locus YBR229C, strain ROT2, active compounds read low 0.955 | locus YBR231C, strain swc5, active compounds read low 0.979 | locus YBR279W, strain paf1, active compounds read low 0.971 | locus YCL016C, strain dcc1, active compounds read low 0.984 | locus YCL029C, strain bik1, active compounds read low 0.984 | locus YCL061C, strain MRC1, active compounds read low 0.96 | locus YCL069W, strain vba3, active compounds read low 0.957 | locus YCR088W, strain abp1, active compounds read low 0.964 | locus YDL005C, strain med2, active compounds read low 0.959 | locus YDL035C, strain GPR1, active compounds read low 0.978 | locus YDL040C, strain nat1, active compounds read low 0.964 | locus YDL074C, strain BRE1, active compounds read low 0.907 | locus YDL101C, strain DUN1, active compounds read low 0.975 | locus YDL134C, strain PPH21, active compounds read low 0.981 | locus YDL185W, strain tfp1, active compounds read low 0.957 | locus YDL192W, strain arf1, active compounds read low 0.975 | locus YDR001C, strain nth1, active compounds read low 0.977 | locus YDR069C, strain doa4, active compounds read low 0.938 | locus YDR101C, strain arx1, active compounds read low 0.983 | locus YDR137W, strain rgp1, active compounds read low 0.939 | locus YDR150W, strain NUM1, active compounds read low 0.982 | locus YDR159W, strain sac3, active compounds read low 0.901 | locus YDR162C, strain NBP2, active compounds read low 0.92 | locus YDR195W, strain ref2 1.03 | locus YDR297W, strain sur2, active compounds read low 0.988 | locus YDR318W, strain mcm21, active compounds read low 0.976 | locus YDR334W, strain swr1, active compounds read low 0.961 | locus YDR335W, strain msn5, active compounds read low 0.975 | locus YDR388W, active compounds read low 0.98 | locus YDR392W, strain spt3, active compounds read low 0.836 | locus YDR502C, strain sam2, active compounds read low 0.984 | locus YEL003W, strain gim4, active compounds read low 0.953 | locus YEL037C, strain rad23, active compounds read low 0.962 | locus YEL061C, strain CIN8 (second series), active compounds read low 0.962 | locus YEL061C, strain CIN8, active compounds read low 0.979 | locus YER015W, strain faa2, active compounds read low 0.966 | locus YER016W, strain bim1, active compounds read low 0.97 | locus YER110C, active compounds read low 0.977 | locus YER111C, strain swi4, active compounds read low 0.975 | locus YER155C, strain BEM2 (second series), active compounds read low 0.959 | locus YER155C, strain BEM2, active compounds read low 0.998 | locus YER167W, strain BCK2, active compounds read low 0.99 | locus YFR010W, strain ubp6, active compounds read low 0.942 | locus YGL078C, strain dbp3, active compounds read low 0.984 | locus YGL086W, strain mad1, active compounds read low 0.989 | locus YGL167C, strain pmr1, active compounds read low 0.956 | locus YGL173C, strain kem1, active compounds read low 0.956 | locus YGL227W, strain vid30, active compounds read low 0.961 | locus YGL240W, strain doc1, active compounds read low 0.933 | locus YGL248W, strain PDE1, active compounds read low 0.957 | locus YGR078C, strain PAC10, active compounds read low 0.973 | locus YGR135W, strain pre9, active compounds read low 0.97 | locus YGR229C, strain SMI1, active compounds read low 0.947 | locus YGR252W, strain gcn5, active compounds read low 0.937 | locus YHR013C, strain ard1, active compounds read low 0.968 | locus YHR027C, strain rpn1, active compounds read low 1 | locus YHR030C, strain SLT2, active compounds read low 0.986 and 1.02 | locus YHR079C, strain IRE1 (second series), active compounds read low 0.988 | locus YHR079C, strain IRE1, active compounds read low 1 | locus YHR094C, strain hxt1, active compounds read low 0.985 | locus YHR129C, strain ARP1, active compounds read low 0.983 | locus YHR142W, strain chs7, active compounds read low 0.912 | locus YHR200W, strain rpn10, active compounds read low 0.984 | locus YIL066C, strain RNR3, active compounds read low 0.961 | locus YIL073C, strain SPO22, active compounds read low 0.988 | locus YIL125W, strain kgd1, active compounds read low 0.981 | locus YIR030C, strain dcg1, active compounds read low 0.989 | locus YJL092W, strain hpr5, active compounds read low 0.944 | locus YJL095W, strain BCK1 (second series), active compounds read low 0.96 | locus YJL095W, strain BCK1, active compounds read low 0.958 and 1.02 | locus YJL115W, strain asf1, active compounds read low 0.962 | locus YJL129C, strain trk1, active compounds read low 0.942 | locus YJL134W, strain LCB3, active compounds read low 0.971 | locus YJL154C, strain vps35, active compounds read low 0.985 | locus YJL164C, strain tpk1, active compounds read low 0.974 | locus YJL166W, strain qcr8, active compounds read low 0.935 | locus YJL168C, strain set2, active compounds read low 0.986 | locus YJL187C, strain SWE1 (second series), active compounds read low 0.981 | locus YJL187C, strain SWE1, active compounds read low 0.964 | locus YJR043C, strain POL32, active compounds read low 0.996 | locus YJR066W, strain TOR1, active compounds read low 0.967
